Values without a mark were called inactive. For some of these results: Entries with a potency or affinity are not part of this list. Active and inactive are the calls of the source. Unless noted, no rule for the calls is given here.

Test [1] in a line: antimalarial activity against Dd2 strain (AID 2302;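 active = growth inhibition above 50% at the single 2 µM test dose, taken to imply half-maximal potency below 2 µM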;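 also: 0% = DMSO untreated growth and 100% = chloroquine plus artemisinin killed control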). The settings on record: P. falciparum Dd2 in RBCs, LDH growth readout, 72 h; at 2 µM; active compounds read high.
Test [2] in a line: HepG2 cytotoxicity, primary screen, cytotoxicity control for P. falciparum antimalarial project, cell-based, ATP luminescence (AID 2303;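 active = inhibition above 50%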;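 also: 0% = DMSO wells and 100% = digitonin-killed cells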). Particulars: HepG2 viability, 24-48 h, at 10 µM, active compounds read high.
The target in test [3] is L-lactate dehydrogenase (Plasmodium falciparum (isolate CDC / Honduras)) (UniProt Q27743). Nature of the test: PfLDH activity inhibition – cell lysate, 3D7 strain, counter-screen for P. falciparum growth inhibition project (AID 2304).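 Also: 0% = vehicle and 100% = reference inhibitor.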 Particulars: P. falciparum 3D7 crude extract, LDH APAD/NBT absorbance; at 2 µM; active compounds read high. In general terms: The purpose of a counterscreen is to sort out artefacts and off-target activity.

Test [4] is described as follows: inhibition of 3D7 malaria parasite growth – strain 3D7 (AID 2306).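 Also: 0% = DMSO wells and 100% = chloroquine plus artemisinin control wells.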 The settings on record: P. falciparum 3D7 erythrocytic growth, LDH absorbance, 72 h; at 2 µM; active compounds read high.
The target of test [5] is Calcium-dependent protein kinase 1 (Plasmodium falciparum (isolate 3D7)) (UniProt P62344). Nature of the test: PfCDPK1 kinase inhibitors, biochemical, TCAMS library (AID 1159585; cut-off not given, nearly all actives have IC50 up to about 0.98 µM;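 also: inhibitors leave more ATP so luminescence rises with inhibition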). The settings on record: recombinant PfCDPK1, Kinase-Glo ATP depletion luminescence. Background: Kinase-Glo measures the ATP left after a reaction by luminescence.
Test [6] addresses Plasmodium falciparum protein kinase 6 (PK6, PF3D7_1337100) (UniProt Q8IDW1). Nature of the test: PfPK6 kinase inhibitors, biochemical, TCAMS library (AID 1159586). The settings on record: recombinant PfPK6, Kinase-Glo ATP depletion luminescence.
Test [7] addresses Protein kinase 7 (PK7), Plasmodium falciparum 3D7 (PF3D7_0213400) (UniProt Q7YTF7). Nature of the test: inhibition of Plasmodium PK7 catalytic activity – biochemical, TCAMS antimalarial set, Kinase-Glo luminescence (AID 1159587). The settings on record: recombinant PfPK7, Kinase-Glo ATP depletion luminescence.
Test [8] concerns the target Calcium-dependent protein kinase 4 (Plasmodium falciparum (isolate 3D7)) (UniProt Q8IBS5). Nature of the test: PfCDPK4 kinase inhibitors, biochemical, TCAMS library (AID 1159588; cut-off not given, nearly all actives have IC50 up to about 0.91 µM). Particulars: recombinant PfCDPK4, Kinase-Glo ATP depletion luminescence.

Calcium-dependent protein kinase 4 (Plasmodium falciparum (isolate 3D7)), sequence (Q8IBS5 whole entry, looked up): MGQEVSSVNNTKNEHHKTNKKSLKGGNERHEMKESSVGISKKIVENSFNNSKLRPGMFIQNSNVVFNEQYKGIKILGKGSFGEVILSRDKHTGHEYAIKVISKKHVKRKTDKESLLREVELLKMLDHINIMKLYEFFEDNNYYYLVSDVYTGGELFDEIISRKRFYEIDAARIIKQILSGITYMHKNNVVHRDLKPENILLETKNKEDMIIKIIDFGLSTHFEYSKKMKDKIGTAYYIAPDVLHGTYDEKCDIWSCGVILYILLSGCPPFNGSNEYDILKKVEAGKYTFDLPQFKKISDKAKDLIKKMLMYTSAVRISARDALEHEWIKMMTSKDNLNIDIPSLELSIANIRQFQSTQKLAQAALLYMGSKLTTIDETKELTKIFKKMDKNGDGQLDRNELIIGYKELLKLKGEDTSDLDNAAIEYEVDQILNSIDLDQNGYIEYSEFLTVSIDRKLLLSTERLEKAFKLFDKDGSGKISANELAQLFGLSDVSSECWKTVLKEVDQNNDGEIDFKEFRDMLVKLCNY
L-lactate dehydrogenase (Plasmodium falciparum (isolate CDC / Honduras)), sequence (Q27743 whole entry, looked up): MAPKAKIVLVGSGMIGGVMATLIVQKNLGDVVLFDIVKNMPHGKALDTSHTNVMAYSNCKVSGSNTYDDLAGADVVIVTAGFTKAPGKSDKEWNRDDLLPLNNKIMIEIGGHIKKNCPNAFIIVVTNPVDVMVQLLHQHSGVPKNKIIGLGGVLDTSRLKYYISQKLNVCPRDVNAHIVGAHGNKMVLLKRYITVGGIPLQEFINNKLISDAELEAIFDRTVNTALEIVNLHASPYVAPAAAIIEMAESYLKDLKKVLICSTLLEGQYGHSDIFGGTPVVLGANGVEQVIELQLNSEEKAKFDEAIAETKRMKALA
Protein kinase 7 (PK7), Plasmodium falciparum 3D7 (PF3D7_0213400), sequence (Q7YTF7 1-343): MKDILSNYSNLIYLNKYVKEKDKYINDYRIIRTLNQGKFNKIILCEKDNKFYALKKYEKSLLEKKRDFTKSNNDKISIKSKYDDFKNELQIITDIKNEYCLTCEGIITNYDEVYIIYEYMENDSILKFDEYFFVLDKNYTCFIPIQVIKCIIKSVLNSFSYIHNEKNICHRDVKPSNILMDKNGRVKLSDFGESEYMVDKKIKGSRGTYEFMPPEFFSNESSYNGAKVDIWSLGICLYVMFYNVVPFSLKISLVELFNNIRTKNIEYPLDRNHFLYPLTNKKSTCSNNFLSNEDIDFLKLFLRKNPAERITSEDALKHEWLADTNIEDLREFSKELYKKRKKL
Calcium-dependent protein kinase 1 (Plasmodium falciparum (isolate 3D7)), sequence (P62344 whole entry, looked up): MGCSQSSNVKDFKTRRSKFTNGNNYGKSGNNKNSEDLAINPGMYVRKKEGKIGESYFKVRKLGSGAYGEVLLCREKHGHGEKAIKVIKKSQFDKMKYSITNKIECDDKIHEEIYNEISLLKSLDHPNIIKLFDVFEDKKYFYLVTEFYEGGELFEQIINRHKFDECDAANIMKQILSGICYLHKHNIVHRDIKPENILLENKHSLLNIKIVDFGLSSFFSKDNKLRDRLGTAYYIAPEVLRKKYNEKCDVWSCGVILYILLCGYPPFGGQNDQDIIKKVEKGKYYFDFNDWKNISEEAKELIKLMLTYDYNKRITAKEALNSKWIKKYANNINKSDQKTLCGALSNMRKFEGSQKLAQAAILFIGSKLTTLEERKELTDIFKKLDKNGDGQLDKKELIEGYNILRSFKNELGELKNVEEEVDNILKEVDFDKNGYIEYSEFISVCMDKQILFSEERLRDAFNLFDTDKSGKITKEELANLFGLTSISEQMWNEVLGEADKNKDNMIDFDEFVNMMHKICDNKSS
Plasmodium falciparum protein kinase 6 (PK6, PF3D7_1337100), sequence (Q8IDW1 1-305): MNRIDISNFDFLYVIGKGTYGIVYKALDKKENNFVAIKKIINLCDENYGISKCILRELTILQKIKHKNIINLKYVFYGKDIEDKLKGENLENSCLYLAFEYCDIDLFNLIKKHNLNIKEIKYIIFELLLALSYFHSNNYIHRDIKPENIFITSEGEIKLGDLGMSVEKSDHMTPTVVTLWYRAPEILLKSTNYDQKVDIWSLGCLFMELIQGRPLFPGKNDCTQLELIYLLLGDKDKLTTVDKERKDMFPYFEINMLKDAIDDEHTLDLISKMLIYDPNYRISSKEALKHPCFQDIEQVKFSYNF

What is called inhibition is the change of the read-out against control, counted positive when it falls. `CCOC(=O)c1ccc(NC(=O)Nc2ccc(-c3ccc(-c4nc5ccc(C(F)(F)F)cc5[nH]4)cc3)cc2)cc1`: the results for the growth inhibition in test [1] and in test [4] were 52% (active) and 102% (active), respectively. Further, the results for the inhibition in test [2] and in test [3] were 20% and -2%, respectively. The result in test [5], in test [6], in test [7] and in test [8] was inactive.

For the molecule `COc1ccc2nccc([C@@H](O)CN3CCC(NCc4nc5ccccc5[nH]4)CC3)c2c1`, the growth inhibition is 2% in test [1] and 92% (active) in test [4]. Moreover, the inhibition is 41% in test [2] and 4% in test [3]. Moreover, the result in test [5], in test [6], in test [7] and in test [8] was inactive.

Consider `Cc1nnsc1C(=O)Nc1cccc(-c2cccc(-c3nc4ccc(F)cc4[nH]3)c2)c1`, for which the growth inhibition in test [1] was 45%; in test [4], 100% (active). In addition, the values for the inhibition in test [2] and in test [3] were 35% and 3%, respectively. Further, the outcome in test [5], in test [6], in test [7] and in test [8] was inactive.

With `COc1ccc(-c2cc(NCc3ccc(-n4ccnc4)cc3)nc(Nc3ccccc3)n2)cc1`, the growth inhibition was 79% (active) in test [1] and 101% (active) in test [4]. Moreover, the inhibition in test [2] is 8%; in test [3] it was 0%. For the same molecule, the result in test [5], in test [6], in test [7] and in test [8] was inactive.

Take `O=C(Nc1ccc([N+](=O)[O-])cc1Cl)c1cc2ccccc2cc1O`: the growth inhibition in test [1] was 28%; in test [4] it was 94% (active). The inhibition was 6% in test [2] and 0% in test [3]. For the same molecule, the result in test [5], in test [6], in test [7] and in test [8] was inactive.

`CS(=O)(=O)NCCCNCc1ccc(-c2ccc(-c3nc4ccc(C(F)(F)F)cc4[nH]3)cc2)cc1`: the figures for the growth inhibition in test [1] and in test [4] were 83% (active) and 100% (active), respectively. Moreover, the inhibition was 25% in test [2] and 1% in test [3]. Besides, the result in test [5], in test [6], in test [7] and in test [8] was inactive.

Turning to `CN(C)Cc1ccc2cc(NC(=O)c3ccc(-c4ccc(Cl)cc4)cc3)ccc2c1`, the growth inhibition in test [1] was 22%; in test [4], 92% (active). For the same molecule, the inhibition in test [2] was 21%; in test [3] it was -3%. The outcome in test [5], in test [6], in test [7] and in test [8] was inactive.

For `CS(=O)(=O)c1ccc2nc(-c3cc(-c4cccc(F)c4)cnc3N)[nH]c2c1`, the figures for the growth inhibition in test [1] and in test [4] were 71% (active) and 102% (active), respectively. For the same molecule, the inhibition was 33% in test [2] and 4% in test [3]. The result in test [5], in test [6], in test [7] and in test [8] was inactive.

On to `O=C(/C=C/c1ccc(Cl)c(Cl)c1)NCC1CCN(Cc2ccc(O)cc2)CC1`, for which the growth inhibition in test [1] is -3%; in test [4], 98% (active). For the same molecule, the inhibition in test [2] is 4%; in test [3] it was 6%. Further, the result in test [5], in test [6], in test [7] and in test [8] was inactive.

Turning to `COc1cccc(OC)c1C(=O)N1CCC2(CC1)C(=O)N(CC(=O)NC1CCCCC1)CN2c1ccccc1`, the results for the growth inhibition in test [1] and in test [4] were 91% (active) and 92% (active), respectively. Besides, the figures for the inhibition in test [2] and in test [3] were 16% and 5%, respectively. Besides, the result in test [5], in test [6], in test [7] and in test [8] was inactive.

With `CC(C)OC(=O)c1ccc(NC(=O)N[C@@H](Cc2ccc(O)cc2)C(=O)NC2CCC(CCN3[C@@H]4CC[C@H]3c3ccccc34)CC2)cc1` (stereo not given in full), the growth inhibition is 67% (active) in test [1] and 95% (active) in test [4]. Also, the inhibition in test [2] and in test [3] was 3% throughout. Also, the outcome in test [5], in test [6], in test [7] and in test [8] was inactive.

Consider `CCC[C@@H]([C@@H](CC1CCC(C)CC1)C(=O)N[C@@H](CO)C(=O)Nc1nccs1)N(O)C=O` (stereo not given in full), for which the growth inhibition in test [1] was 84% (active); in test [4], 100% (active). Besides, the inhibition in test [2] is 0%; in test [3] it was -2%. Further, the outcome in test [5], in test [6], in test [7] and in test [8] was inactive.

`Brc1ccc(C=NNc2nc3ccccc3[nH]2)cc1`: the growth inhibition was 90% (active) in test [1] and 102% (active) in test [4]. Moreover, the inhibition in test [2] was -3%; in test [3], 0%. Moreover, the outcome in test [5], in test [6], in test [7] and in test [8] was inactive.

Take `COc1ccc(-c2ccc(Nc3cccc(S(=O)(=O)CCN4CCC(CCN(C)C)CC4)c3)nc2)cn1`: the growth inhibition in test [1] is 9%; in test [4], 100% (active). The inhibition was 44% in test [2] and 3% in test [3]. Besides, the outcome in test [5], in test [6], in test [7] and in test [8] was inactive.

As to `COc1ccc(CNC2CCN(C)CC2)cc1-c1ccc(S(=O)(=O)NCc2ccccc2)c(F)c1`, the growth inhibition was 97% (active) in test [1] and 101% (active) in test [4]. Further, the values for the inhibition in test [2] and in test [3] were 53% (active) and 4%, respectively. The outcome in test [5], in test [6], in test [7] and in test [8] was inactive.

As to `O=C(/C=C/c1ccc(Cl)c(Cl)c1)NCCCCCN1CCC(NC(=O)Nc2ccc(F)cc2F)CC1`, the growth inhibition in test [1] was 23%; in test [4], 102% (active). For the same molecule, the inhibition in test [2] is 14%; in test [3] it was 2%. Besides, the result in test [5], in test [6], in test [7] and in test [8] was inactive.

As for `COc1cccc2c1CCN(CCN1CCC(NC(=O)c3ccc(-c4cccc(Cl)c4Cl)cc3)CC1)C2`, the growth inhibition in test [1] is 38%; in test [4], 100% (active). The inhibition was 47% in test [2] and -1% in test [3]. The outcome in test [5], in test [6], in test [7] and in test [8] was inactive.

As for `CN(CCCCCN1CCC(NC(=O)Nc2ccc(Oc3ccccc3)cc2)C1)C(=O)/C=C/c1ccc(Cl)c(Cl)c1` (stereo not given), the growth inhibition in test [1] is 14%; in test [4], 98% (active). The inhibition is 50% (active) in test [2] and -2% in test [3]. Further, the result in test [5], in test [6], in test [7] and in test [8] was inactive.

As for `Cn1nc(-c2ccc(NC(=O)Nc3cc(C(F)(F)F)cc(C(F)(F)F)c3)c(F)c2)c2cnc(NCCN3CCOCC3)nc21`, the growth inhibition was 37% in test [1] and 94% (active) in test [4]. Also, the results for the inhibition in test [2] and in test [3] were 43% and -6%, respectively. The result in test [5], in test [6], in test [7] and in test [8] was inactive.

On to `CC(C)C[C@H](NC(=O)c1ccc(OCCN2CCOCC2)cc1)C(=O)N[C@H](/C=N/N1CCNC1=O)CCc1ccccc1`, for which the growth inhibition is 94% (active) in test [1] and 89% (active) in test [4]. The inhibition in test [2] is 1%; in test [3], 4%. The outcome in test [5], in test [6], in test [7] and in test [8] was inactive.

(Values after PubChem BioAssay.)
